The entries come from a sample that favours hits as a whole.
CXXC DNA block – qHTS Fluorescence Polarization Assay for Inhibitors of MLL CXXC domain - DNA interaction. Potency, µM (highest dose often 115 µM), usual class: inhibitors. 0.037% of 290,000 active. Histone-lysine N-methyltransferase 2A (Homo sapiens), Q03164. MLL-CXXC / FITC-HOXA9 DNA fluorescence polarization; active = well fitted inhibition curve with a large enough effect in the polarisation, with a control signal flat, not every such curve was filed as active; inconclusive = small, poorly fitted or top-dose-only effect, or effect the other way, or a change in a side signal; inactive = no such curve, though single readings can be large or run the other way; the % refers to the polarisation
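Fluorescence polarization: 7 uM MLL-CXXC (stock) preincubated 5 min with compounds, then 50 nM fluorescein-HOX-A9 DNA (stock) added; 30 min ambient. Buffer 50 mM Tris-HCl pH 7.5, 50 mM NaCl, 1 mM DTT, 0.05% BSA.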
ClpP mod – qHTS Assay for Activators of ClpP; ATP-dependent Clp protease proteolytic subunit (Bacillus subtilis (strain 168)), P80244; purified B. subtilis ClpP, FRET peptide cleavage, 20 min; Potency, µM (highest dose often 57.5 µM); 1.9% of 340,000 active; AID 651965, 2013; active = well fitted falling curve with a large enough effect; inconclusive = small, poorly fitted or top-dose-only effect; inactive = no such curve, though single readings can be large or run the other way; also: the source files actives as falling curves though it sought activators and does not explain the sign; nearly all actives have a fitted effect of over 65% in size
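Buffer: 100 mM Tris/HCl pH8, 100 mM KCl, 0.05% low protease BSA, 2.5% glycerol, 0.01% Tween-20. ClpP 10 microg/mL final; 20 min RT; delta FRET normalized to ADEP and DMSO controls.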
p53 reactivator – qHTS assay for re-activators of p53 using a Luc reporter; 0.063% of 320,000 active; Potency, µM (doses to about 92.2 µM), most hits filed as activators; AID 504706, 2011; H1299 p53-A138V BP100-luciferase reporter, luminescence, 24 h; also: nearly all actives have a fitted effect of over 45% in size
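H1299 (p53-null), stable ts p53-A138V + BP100-Luc; 1000 cells/well, Opti-MEM/10% FBS; cpd 4 pt, 1:5; 24 h, 37 deg C, 5% CO2; detection reagent 10 min RT; luminescence.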
Menin MLL FP FL – qHTS Assay for Inhibitors Targeting the Menin-MLL Interaction in MLL Related Leukemias: Competition With Fluorescein Labeled MLL-derived Peptide. Fluorescence polarization, fluorescein-MLL peptide displacement from menin. FP activity change, % at 61.4 µM. 290,000 tested, under 10 active; active = well fitted curve in the direction sought with a large enough effect in the polarisation, not every such curve was filed as active; inconclusive = small, poorly fitted or top-dose-only effect, or effect the other way, or a change in a side signal; inactive = no such curve, though single readings can be large or run the other way; the % refers to the polarisation
Menin-MLL TR inh – qHTS Assay for Inhibitors Targeting the Menin-MLL Interaction in MLL Related Leukemias: Competition With Texas Red Labeled MLL-derived Mutant Peptide | O00255 | Potency, µM (top dose mostly 61.6 µM), most hits filed as inhibitors | 0.23% of 270,000 active | Menin + Texas Red MLL mutant peptide, fluorescence polarization; active = well fitted inhibition curve with a large enough effect in the polarisation, with a control signal flat, not every such curve was filed as active; inconclusive = small, poorly fitted or top-dose-only effect, or effect the other way, or a change in a side signal; inactive = no such curve, though single readings can be large or run the other way; the % refers to the polarisation
Target sequence (O00255 whole entry, looked up): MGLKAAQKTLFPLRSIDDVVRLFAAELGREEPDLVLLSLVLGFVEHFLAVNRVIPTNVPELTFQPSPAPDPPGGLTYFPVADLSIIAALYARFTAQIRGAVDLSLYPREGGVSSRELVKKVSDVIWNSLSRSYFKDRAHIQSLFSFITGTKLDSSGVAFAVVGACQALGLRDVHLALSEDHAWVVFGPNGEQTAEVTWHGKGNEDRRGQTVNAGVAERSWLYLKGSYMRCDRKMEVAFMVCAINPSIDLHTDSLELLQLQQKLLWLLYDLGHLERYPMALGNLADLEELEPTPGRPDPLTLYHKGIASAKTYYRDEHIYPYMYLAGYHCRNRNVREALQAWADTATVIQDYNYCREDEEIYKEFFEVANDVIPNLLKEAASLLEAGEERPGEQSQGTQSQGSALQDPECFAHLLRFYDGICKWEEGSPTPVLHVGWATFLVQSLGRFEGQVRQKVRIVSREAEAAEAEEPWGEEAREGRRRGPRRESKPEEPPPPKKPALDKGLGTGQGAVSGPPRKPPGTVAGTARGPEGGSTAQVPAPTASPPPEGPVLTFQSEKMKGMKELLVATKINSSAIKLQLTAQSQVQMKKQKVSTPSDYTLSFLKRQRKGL
ClpP inh valid – qHTS Assay for Activators of ClpP: Hit Validation of Inhibitors. shares compounds with ClpP mod. purified B. subtilis ClpP, FRET-FV substrate cleavage, 20 min. Potency, µM (series often up to 57.5 µM), usual class: inhibitors. 40% of 470 active; also: nearly all actives have a fitted effect of over 70% in size
Numbers stand for hits; – = inactive; ? = inconclusive; · = no result given; [ ] = dose if it differs, or a comment. Unless noted, calls follow the shape of the dose curve; as a rule, active = well fitted curve in the direction sought with a large enough effect; inconclusive = small, poorly fitted or top-dose-only effect, or another doubt; inactive = no such curve, though single readings can be large; an effect the other way counts as inactive or inconclusive.

SMILES	CXXC DNA block	ClpP mod	p53 reactivator	Menin MLL FP FL	Menin-MLL TR inh	ClpP inh valid
CC(C)COc1ccc(C(=O)Nc2cc(S(=O)(=O)N3CCOCC3)ccc2N2CCCC2)cc1	·	–	–	·	·	–
CCN1CCN(CCCNC(=O)Cn2nc(C)n3c(cc4cc(C)ccc43)c2=O)CC1	·	?	·	·	·	?
COc1ccc(CCNC(=O)Cn2c(=O)c3cccn3c3ccccc32)cc1OC	·	–	·	·	·	·
CCCN(CCC(=O)Nc1cc(OC)cc(OC)c1)CC1CC1	–	–	–	–	–	–
CC(OC(=O)c1nn(C(C)C)c(=O)c2ccccc12)C(=O)Nc1ncc(Cl)cc1Cl (stereo not given)	–	–	–	–	–	–
COC(=O)C1(C(=O)OC)CC2=C[C@H](CC2=O)Cc2ccccc2[C@@H]1C[N+](=O)[O-]	·	·	·	–	–	·
O=C1c2ccccc2OC2(C=Cc3ccccc3O2)N1Cc1ccccc1 (stereo not given)	–	–	–	–	–	·
CCCc1cc(=O)oc2cc(C)cc(OCc3nn[nH]n3)c12	–	8.9µM	–	–	–	34µM
CCOc1ccccc1CNC(=O)c1cnc2sc(N3CCOCC3)nn2c1=O	·	2.8µM	·	·	·	–
Fc1ccc(CNc2cnccn2)cc1	–	3.2µM	–	–	–	22µM
COc1ccccc1N(CC(=O)Nc1ccc2c(c1)OCCO2)S(=O)(=O)c1ccc(C)cc1	–	5µM	–	–	?	–
COC(=O)CSc1cc(SCC(=O)OC)c(C#N)c(SCC(=O)OC)c1	–	–	–	–	–	·
CC(C)CCNC(=O)c1cn(CC(C)C)c(=O)c2c1c1ccccc1n2C	–	?	–	–	–	·
O=C(Nc1cccc(-c2cn3cccnc3n2)c1)c1ccc(Br)o1	–	3.55µM	–	–	–	2.73µM
O=C1C(=O)C(c2cc(O)c(O)c(O)c2)Oc2cc(O)cc(O)c21 (stereo not given)	·	–	·	·	·	·
COc1ccc(C(=O)Nc2ccccc2-c2nnn(CC(=O)NCc3ccco3)n2)cc1	–	–	–	–	–	?
O=C(CCn1nnc2ccccc21)N1CCN(c2ccccc2)CC1	–	–	–	–	–	–
CCNc1ccc(C(=O)OCC(=O)N2CCCC2)cc1[N+](=O)[O-]	–	–	–	–	–	–
Cn1c(=O)c2c(-c3ccc(Cl)cc3)n(Cc3ccc(Cl)cc3)cc2n(C)c1=O	·	10µM	·	·	·	38.5µM
c1nc2n(n1)C1=C(CCCC1)C1(CCCCC1)N2	–	10µM	–	–	–	–
Cc1ccc(CCNC(=O)c2cc(C)nc3c2c(C)nn3-c2ccc(C)cc2)cc1	·	–	·	·	·	27.3µM
CCOc1ccccc1CNC(=O)c1cnc2sc(N3CCCCCC3)nn2c1=O	·	3.2µM	·	·	·	–
COc1ccccc1NC(c1cccnc1)c1ccc2cccnc2c1O (stereo not given)	–	–	?	–	–	·
O=C(Nc1ccc2nn(-c3ccccc3)nc2c1)c1ccc(-c2cccc(Cl)c2)o1	·	–	·	·	·	–
O=C(Cn1c(=O)oc2cc(S(=O)(=O)N3CCCC3)ccc21)Nc1ccc(OC(F)(F)F)cc1	·	–	·	·	·	·
SMILES	CXXC DNA block	ClpP mod	p53 reactivator	Menin MLL FP FL	Menin-MLL TR inh	ClpP inh valid
CN(C)c1ccc(/C=C/c2cccc3cc4ccccc4nc23)cc1	·	–	·	·	·	·
Cn1c(-c2ccc(CN3CCCCC3)o2)nc2ccccc21	–	3.5µM	–	–	–	17µM
COc1ccc(OC)c(/C=C/c2c3ccccc3cc[n+]2C)c1	·	–	·	·	·	·
CCCCNC(=O)c1c[nH]c2ccc(S(=O)(=O)N3CCOCC3)cc2c1=O	–	·	–	–	–	·
O=C(Nc1cccc(C(F)(F)F)c1)N1CC2CCCN2c2ccccc21 (stereo not given)	·	–	·	·	·	·
COc1ccccc1NC(=O)Cn1cnc2c(cnn2-c2ccc(C)c(C)c2)c1=O	–	–	–	–	–	–
O=C(O)c1ccccc1NC(c1ccccc1)c1ccc2cccnc2c1O (stereo not given)	·	–	·	·	·	?
Nc1c2c(nc3ccc(Br)cc13)N(C1CCCCC1)CC2	?	·	–	–	–	·
O=C(NCc1ccccc1F)C1CCCN(C(=O)N2CCOc3ccccc32)C1 (stereo not given)	·	–	·	·	·	·
Cc1ccc2oc(-c3cccc(NC(=O)c4cc(-n5cnnc5)ccc4Cl)c3)nc2c1	–	–	–	–	–	–
CN(C)CCOC1c2ccccc2CCc2ccc3ccccc3c21 (stereo not given)	·	–	·	·	·	–
CC#CCN1c2ccccc2[C@]23C[C@@H](C(=O)OC)N(S(=O)(=O)c4ccc(C(F)(F)F)cc4)C2=NC(C(=O)OC)=C(C(=O)OC)[C@H]13	·	·	·	–[11.7 µM]	–[11.7 µM]	·
COc1ccc(NC(=O)c2ccco2)cc1NC(=O)COc1cc(C)ccc1C(C)C	·	–	·	·	·	–
c1ccc2c(-c3csc(-c4ccncc4)n3)c[nH]c2c1	–	–	–	–	?	·
Cc1cccc(NS(=O)(=O)c2cccc(C(=O)NCC(c3ccco3)N3CCCCC3)c2)c1 (stereo not given)	·	3.2µM	–	·	·	–
Fc1ccc(-c2cnc(-c3cccs3)o2)cc1	–	6.31µM	–	–	–	5.44µM
COc1ccc(NCc2cc3cc4c(cc3n(CC(=O)Nc3ccc(C)c(C)c3)c2=O)OCO4)cc1	·	–	·	·	·	?
CN(C)c1ccc(-n2cc3c(=O)n(C)c(=O)n(C)c3c2)cc1	–	–	–	–	–	·
COc1ccccc1CNC(=O)c1ccc(Nc2nc3ccccc3n3nnnc23)cc1	·	–	·	·	·	15µM
CSc1ccc(CCNC(=O)c2cc(C)nc3c2c(C)nn3-c2ccccc2)cc1	·	–	·	·	·	17.2µM
Cc1nc(Cl)sc1C(=O)Nc1ccccc1	–	–	–	–	–	·
CC1(C(=O)N(CC(=O)NC2CCCC2)Cc2ccco2)CC(=O)N=C2C=CC=CN21 (stereo not given)	–	3.16µM	–	–	–	17.2µM
COc1ccc(S(=O)(=O)N2CCOCC2)cc1NC(=O)c1ccccc1-c1ccc(C(F)(F)F)cc1	?	–	–	–	–	?
Nc1c(C(=O)NCCN2CCOCC2)c2nc3ccccc3nc2n1-c1cccc(F)c1	–	10µM	–	–	–	21.7µM
Cc1cc(C)c2c(CC(=O)Nc3c(C(=O)Nc4ccc(Cl)cc4)oc4ccccc34)coc2c1	·	7.94µM	·	·	·	–

Screening data deposited in PubChem BioAssay by National Center for Advancing Translational Sciences (NCATS).
